Source: PubChem BioAssay AID485298 (National Center for Advancing Translational Sciences (NCATS), 2010)
Among all 320,000 compounds or so, about 740 (0.23%) were called active. Another 2% or so got no clear call; they are omitted. For the sample, actives were picked, then their nearest neighbours and some compounds at random. A number with no mark means an inactive call. The call rests on the fitted dose curve; in most records, active means well fitted activation curve with a large enough effect; inconclusive means small, poorly fitted or top-dose-only effect; inactive means no such curve, though single readings can be large or run the other way.

experiment: qHTS Assay for Small Molecule Inhibitors of Mitochondrial Division or Activators of Mitochondrial Fusion; further: nearly all actives have a fitted effect of over 45% in size; on growth rescue (activation): % of control where 0% means no effect; conditions: S. cerevisiae fusion-defective mutant growth rescue, CellTiterGlo 48 h; series mostly up to 46.1 µM; growth rescue (activation): at the top concentration
Source text: NIH Chemical Genomics Center [NCGC] NIH Molecular Libraries Probe Production centers Network [MLPCN] MLPCN Grant: MH081279-01 Assay Submitter (PI): Jodi M. Nunnari NCGC Assay Overview: The budding yeast S. cerevisiae is a powerful system to study mitochondrial fusion. Unlike other organisms, yeast cells without functional mitochondrial DNA (mtDNA) can be propagated and studied as long as they maintain a mitochondrial compartment and are provided with a fermentable carbon source. When mitochondrial fusion is blocked in yeast, mitochondrial tubules rapidly fragment and division continues unopposed. Under conditions where fusion is compromised in mammalian cells, nearly identical changes in mitochondrial structure have been observed. Thus, these findings indicate that steady state mitochondrial structure in cells is a characteristic and specific indicator of fusion activity. Mounting evidence has pointed to a connection between mitochondrial dynamics and apoptosis in mammalian cells. These studies indicate that in mammalian cells mitochondrial dynamics are more integrated into cellular processes than in yeast cells and have evolved not only to distribute the organelle but also to aid in the regulation of cellular homeostasis. Mitochondrial fusion proteins attenuate apoptosis by inhibiting the release of cytochrome c from mitochondria, in part by controlling cristae structures. Thus, small molecules that inhibit mitochondrial […] may promote apoptosis and potentially act as novel chemotherapeutics and stimulation of apoptosis has become an attractive target of anti-cancer therapies. To identify inhibitors of mitochondrial division, we exploit the growth phenotypes of mitochondrial fusion-defective mutants. The temperature sensitive fusion alleles, such as fzo1-1 and mgm1-5, cause mitochondrial membranes to fragment in cells under non-permissive conditions and cells lose mtDNA, and are unable to grow in the presence of non-fermentable carbon source glycerol. Inhibiting mitochondrial division rescues growth. We have developed and optimized a luminescence cell viability assay in 1536 well format for the identification of inhibitors in the yeast mitochondrial fusion-defective assay.
The yeast glycerol stocks where kindly supplied by the laboratory of Dr. Jodi Nunnari, University of California, Davis. All yeast glycerol stock solutions were stored in single use aliquots at -80C. The CellTiterGlo luminescence reagent, containing luciferase and luciferin, were purchased from Promega, and the reagents were stored according to manufacturer's instructions. The Buffer components for the YPEG yeast growth medium were purchased from Sigma-Aldrich (St. Louis, MO). YPEG growth medium: 1% (w/v) yeast extract, 2% (w/v) Bacto-peptone, 3% Ethanol, 3% glycerol, 0.4mM Tryptophan, 0.36mM Adenine. qHTS Assay Protocol: 1.#Dispense 2.5 ul yeast growth medium per 1536 well plate. 2.#Transfer 23 nl per well of compound to plate. 3.#Dispense 2.5 ul yeast solution at appropriate seeding density per well. 4.#Incubate for 48 hours at 37C. 5.#Dispense 5 ul of CellTiterGlow solution per well. 6.#Incubate at ambient for 10 minutes. 7.#Read using bio-luminescence protocol on Viewlux.
Potency means the concentration at half of the fitted maximal effect.

**Q.** With `Cc1ccc(-n2c(SCC(=O)Nc3ncc(Cl)cc3Cl)nc3ccccc32)cc1` as the compound, how does the Potency read?
**A.** Its Potency is 15.8 µM (active).

**Q.** Which “growth rescue (activation)” value does the source give for `Cc1csc(OCC(=O)Nc2ccc(C)c(C)c2)n1` here?
**A.** The value was 5.43% (inactive).

**Q.** With `O=C1C=C(c2cccc(Cl)c2O)C[C@@H](c2ccc(F)cc2)C1` as the compound, how does the Potency read?
**A.** Its Potency is 11.2 µM (active).

**Q.** With `CCOC(=O)c1c(CNCc2ccccc2F)c2sc(C)cc2n1C` as the compound, how does the “growth rescue (activation)” value read?
**A.** The value was -0.808% (inactive).

**Q.** Which “growth rescue (activation)” value does the source give for `CC(C)(C)Cc1nnc(NC(=O)c2cc(-c3ccccc3)nc3ccccc23)s1` here?
**A.** The value was 4.92% (inactive).

**Q.** Which “growth rescue (activation)” value does the source give for `CCOC(=O)c1cc2c(n(-c3ccc(C)cc3)c1=O)CCCC2=O` here?
**A.** The value was 0.547% (inactive).

**Q.** With `COc1ccc(S(=O)(=O)N2CCN(CC(=O)N3c4ccccc4CC3C)CC2)cc1OC` (stereo unspecified) as the compound, how does the “growth rescue (activation)” value read?
**A.** Its value is -2.4% (inactive).

**Q.** Which “growth rescue (activation)” value does the source give for `CCCCN(C(=O)C(CCSC)N1C(=O)c2ccccc2C1=O)c1c(N)n(CCC)c(=O)[nH]c1=O` (stereo unspecified) here?
**A.** Its value is 0.275% (inactive).

**Q.** With `OCC[C@H]1C[C@H](O)[C@@H](O)[C@]2(CCc3ccccc3O2)O1` as the compound, how does the “growth rescue (activation)” value read?
**A.** The value was -1% (inactive).

**Q.** With `Cc1csc(=NC(=O)c2ccccc2)n1CCO` as the compound, how does the “growth rescue (activation)” value read?
**A.** Its value is -5.75% (inactive).

**Q.** For `O=C(N/C(=C\c1ccc([N+](=O)[O-])cc1)C(=O)N1CCCCC1)c1ccco1`, which “growth rescue (activation)” value is on record?
**A.** The value was 5.8% (inactive).

**Q.** For `Cc1c(C(=O)N2CCCc3ccccc32)oc2ccccc12`, which “growth rescue (activation)” value is on record?
**A.** Its value is 13.2% (inactive).

**Q.** For `COC(=O)c1c(NC(=O)CSc2nncs2)sc2c1CCCCC2`, which “growth rescue (activation)” value is on record?
**A.** The value was 21.5% (inactive).

**Q.** For `O=C(CNc1cccc(S(=O)(=O)N2CCCCC2)c1)Nc1ccccc1F`, which “growth rescue (activation)” value is on record?
**A.** The value was 1.75% (inactive).

**Q.** For `Cc1ccc(C)c(NS(=O)(=O)c2cc(Br)cnc2N)c1`, which “growth rescue (activation)” value is on record?
**A.** Its value is 7.1% (inactive).

**Q.** Which “growth rescue (activation)” value does the source give for `Cn1cccc1C1(C(F)(F)F)NCCNC1=O` (stereo unspecified) here?
**A.** Its value is -7.26% (inactive).

**Q.** For `Cc1nc2sc(C(=O)c3ccccc3)c(N)c2c2c1CCCC2`, which Potency is on record?
**A.** The Potency was 14.1 µM (active).

**Q.** For `CCCN1CCN(C(=O)Cn2ncc3ccccc32)CC1`, which “growth rescue (activation)” value is on record?
**A.** Its value is -6.24% (inactive).

**Q.** With `CCCCN(C)CCCNC(=O)c1cc(-c2cccs2)nc2ccccc12` as the compound, how does the “growth rescue (activation)” value read?
**A.** The value was -16.6% (inactive).

**Q.** With `CCc1ccc(Nc2ncc3c(n2)CC(c2ccco2)CC3=O)cc1` (stereo unspecified) as the compound, how does the Potency read?
**A.** Its Potency is 11.2 µM (active).

**Q.** Which “growth rescue (activation)” value does the source give for `O=C1Nc2ccccc2/C1=C/c1ccnc2ccccc12` here?
**A.** The value was 6.69% (inactive).

**Q.** With `COc1cc(OC)cc(-c2c(-c3ccc(F)cc3)c3cc(-c4ccc5cc[nH]c5c4)ccc3n2C)c1` as the compound, how does the “growth rescue (activation)” value read?
**A.** Its value is 0.6% (inactive).

**Q.** For `C=CC1(C)CC(=O)C2(O)C(C)(O1)C(OC(C)=O)C(O)C1C(C)(C)CCC(O)C12C` (stereo unspecified), which “growth rescue (activation)” value is on record?
**A.** Its value is -7.55% (inactive).

**Q.** With `COc1ccc(-c2c(-c3cc(OC)cc(OC)c3)n(C)c3ccc(-c4ccn[nH]4)cc23)cc1` as the compound, how does the Potency read?
**A.** The Potency was 10 µM (active).

**Q.** With `Cc1csc(=Nc2ccccc2)n1CCO` as the compound, how does the “growth rescue (activation)” value read?
**A.** The value was -1.72% (inactive).

**Q.** Which “growth rescue (activation)” value does the source give for `COc1ccc(NS(=O)(=O)c2ccc(C)c(C(=O)N(C)Cc3ccc(OC)cc3OC)c2)cc1` here?
**A.** The value was 3.44% (inactive).

**Q.** For `O=C(c1ccc(S(=O)(=O)c2ccccc2)cc1)N1CCCCCC1`, which “growth rescue (activation)” value is on record?
**A.** The value was 0.467% (inactive).

**Q.** With `CCOc1ccc(/C(O)=C2\C(=O)C(=O)N(c3ccc(OC)cc3)C2c2ccccc2[N+](=O)[O-])cc1` (stereo unspecified) as the compound, how does the “growth rescue (activation)” value read?
**A.** Its value is -5.38% (inactive).

**Q.** For `COC(=O)C(C)N=Cc1ccccc1` (stereo unspecified), which “growth rescue (activation)” value is on record?
**A.** The value was 1.48% (inactive).

**Q.** For `CC1(C)C/C(=C(/C#N)C(N)=O)CCO1`, which “growth rescue (activation)” value is on record?
**A.** The value was -4.67% (inactive).

**Q.** For `COc1cc(C2NC(=O)NC(c3ccccc3)=C2C(C)=O)c(Br)cc1OCC(N)=O` (stereo unspecified), which “growth rescue (activation)” value is on record?
**A.** Its value is 2.71% (inactive).

**Q.** Which Potency does the source give for `O=C(C1CCCN(S(=O)(=O)c2ccccc2)C1)N1CCN(c2ccc(F)cc2)CC1` (stereo unspecified) here?
**A.** Its Potency is 3.98 µM (active).

**Q.** With `C[C@H](NC(=O)C1CC(=O)N(c2ccc3c(c2)OCCO3)C1)C(=O)N1CCC(C(=O)O)CC1` (stereo partly specified) as the compound, how does the “growth rescue (activation)” value read?
**A.** Its value is 0.693% (inactive).

**Q.** For `COc1ccc(Nc2ncnc3ccc(Br)cc23)c(OC)c1`, which “growth rescue (activation)” value is on record?
**A.** Its value is 2.1% (inactive).

**Q.** With `O=S(=O)(Nc1ccc2nc(N3CCOCC3)sc2c1)c1ccccc1` as the compound, how does the “growth rescue (activation)” value read?
**A.** Its value is 9.86% (inactive).

**Q.** With `CCc1c(C)[nH]c(=S)c(C#N)c1C` as the compound, how does the “growth rescue (activation)” value read?
**A.** The value was 0.532% (inactive).

**Q.** For `COC(=O)c1c(NC(=O)c2cccs2)sc2c1CCCC2`, which Potency is on record?
**A.** Its Potency is 14.1 µM (active).

**Q.** With `CC(C)(C)CC(=O)Nc1nnc(SCC(=O)NCc2cccs2)s1` as the compound, how does the “growth rescue (activation)” value read?
**A.** The value was -2.23% (inactive).

**Q.** Which “growth rescue (activation)” value does the source give for `NC(=O)C1CCN(Cc2nc3c(Br)cc(Br)cc3c(=O)[nH]2)CC1` here?
**A.** Its value is 1.78% (inactive).

**Q.** With `COc1ccc(Cl)cc1NS(=O)(=O)c1cccc(C(=O)NC2CCC(O)CC2)c1` (stereo unspecified) as the compound, how does the “growth rescue (activation)” value read?
**A.** The value was -6.5% (inactive).

**Q.** With `CCCCNC(=O)C1CCC(CNS(=O)(=O)c2ccc(NC(C)=O)cc2)CC1` (stereo unspecified) as the compound, how does the “growth rescue (activation)” value read?
**A.** Its value is -18.1% (inactive).

**Q.** Which “growth rescue (activation)” value does the source give for `COc1ccc(CCNC(=O)CN2C(=O)CCSc3ccccc32)c(OC)c1` here?
**A.** Its value is -10.5% (inactive).

**Q.** For `CCCCCc1ccc(-c2cn(Cc3ccc4ccccc4c3)nn2)cc1`, which “growth rescue (activation)” value is on record?
**A.** Its value is 1.57% (inactive).

**Q.** With `Cc1cccc2cc3c(N)c(C(=O)N4CCCc5ccccc54)sc3nc12` as the compound, how does the Potency read?
**A.** Its Potency is 17.8 µM (active).

**Q.** For `COC(=O)c1c(C(=O)OC)c2n(c1C)CCS2`, which “growth rescue (activation)” value is on record?
**A.** The value was -0.353% (inactive).

**Q.** For `CCC1=Nc2cc(C(=O)NCCN3CCCC3)ccc2Sc2ccc(C)cc21`, which “growth rescue (activation)” value is on record?
**A.** Its value is -11.8% (inactive).

**Q.** With `COc1ccccc1NC(=O)c1cc(S(=O)(=O)NCCc2ccccc2)ccc1F` as the compound, how does the “growth rescue (activation)” value read?
**A.** The value was -4.24% (inactive).

**Q.** Which “growth rescue (activation)” value does the source give for `Cc1cc(NC(=O)Nc2c[nH]c(=O)[nH]c2=O)ccc1Br` here?
**A.** The value was 0.148% (inactive).

**Q.** For `NC(N)=Nc1nc2ccc(Br)cc2c(=O)[nH]1`, which “growth rescue (activation)” value is on record?
**A.** The value was 3.53% (inactive).

**Q.** With `O=C(COC(=O)c1ccccc1)c1ccc2c(c1)OCCO2` as the compound, how does the “growth rescue (activation)” value read?
**A.** Its value is 6.73% (inactive).

**Q.** Which Potency does the source give for `N#Cc1nc(Cc2cccc3ccccc23)oc1NCc1ccc2c(c1)OCO2` here?
**A.** Its Potency is 11.2 µM (active).
